We go through 40 sequences from the OligoGym collection.
Further: reference of the scale not given here.

One assay has as its target ARIH1. The assay can be described thus: pooled miR-30 sensor sort-seq; sequence = guide strand. Particulars: shRNA.
As to TATCCTGCAGAGAATCTTGGGA, the sensor-assay potency score (higher = more potent) came out at 0.446.

As for TTGGACTTTAACAACATGGTGG, the sensor-assay potency score (higher = more potent) was 0.0155.

Take TTTAACAGTCGATTGCACTCTA: the sensor-assay potency score (higher = more potent) was found to be 0.745.

For TAGCGGTTACAGTTGTACCAGG, the sensor-assay potency score (higher = more potent) is -0.854.

In turn, TTGTCTTGTACTTTCTGCTTTA gave a sensor-assay potency score (higher = more potent) of -0.218.

TTAACCACTTACATTTAACAGG: the sensor-assay potency score (higher = more potent) was -0.703.

For the sequence TTACAGTAGAACAGGTACCTCT, the sensor-assay potency score (higher = more potent) was -0.0917.

TTAACAGTCGATTGCACTCTAC had a sensor-assay potency score (higher = more potent) of -0.996.

The target in the next assay is ARL3. The assay is described as above. Particulars: shRNA.
Take TTGACATTTTTGCAGACCCAGT: the sensor-assay potency score (higher = more potent) was -1.64.

The sequence TTGTACACTTTTGATGTTGAAA had a sensor-assay potency score (higher = more potent) of -1.03.

Turning to ATACATTCAGTTTAAAACCTTG, the sensor-assay potency score (higher = more potent) was -0.514.

Sequence TAAGAATATCGGTATTTTCAAA came in with a sensor-assay potency score (higher = more potent) of -1.26.

Sequence TTTTCAAAATAATTCTTCCAGT displayed a sensor-assay potency score (higher = more potent) of -0.927.

On to TTCAGAAGAGTGGTCTTGCCAG, for which the sensor-assay potency score (higher = more potent) was -0.492.

For TTGATGTTGAAACCCTGTGTAG, the sensor-assay potency score (higher = more potent) was -0.924.

As for AATCTTTTTCTGTCTGCACTGT, the sensor-assay potency score (higher = more potent) was -0.19.

As for TTACATATATAAGAATATCGGT, the sensor-assay potency score (higher = more potent) was -0.321.

In the case of TTTGATGTTGAAACCCTGTGTA, the sensor-assay potency score (higher = more potent) turned out to be 0.537.

With TTAGTTTTTCTTCCTCCAGTAA, the sensor-assay potency score (higher = more potent) is -0.387.

TTCAGTTTAAAACCTTGTGATT came in with a sensor-assay potency score (higher = more potent) of -1.5.

For the sequence TGATTGTACACTTTTGATGTTG, the sensor-assay potency score (higher = more potent) was -0.736.

Regarding TTTTGATGTTGAAACCCTGTGT, the sensor-assay potency score (higher = more potent) was 0.456.

Take TTCAGATGCAAGCTGCTTCAGA: the sensor-assay potency score (higher = more potent) is -0.224.

Regarding AATTCTTCCAGTATGGTCTGAT, the sensor-assay potency score (higher = more potent) came to 0.17.

On to TACATATATAAGAATATCGGTA, for which the sensor-assay potency score (higher = more potent) was -0.522.

On to TTGTGATTGTACACTTTTGATG, for which the sensor-assay potency score (higher = more potent) was -1.36.

Take TTTTTCTGTCTGCACTGTCGAT: the sensor-assay potency score (higher = more potent) was -0.887.

Sequence TTTTCTGTCTGCACTGTCGATT came in with a sensor-assay potency score (higher = more potent) of -0.243.

AACCTTGTGATTGTACACTTTT: the sensor-assay potency score (higher = more potent) is -0.441.

TAATTCTTCCAGTATGGTCTGA gave a sensor-assay potency score (higher = more potent) of 0.485.

The sequence TCTGGTGCACTTTTCAACTTGC showed a sensor-assay potency score (higher = more potent) of 0.321.

The target of a further assay is ARL4D. Described as above. Particulars: shRNA.
For AAACTCCTTGAACTTGAGGCGG, the sensor-assay potency score (higher = more potent) is -0.934.

Sequence TTCGGTGCAACTCCACCTTGGC showed a sensor-assay potency score (higher = more potent) of 0.0163.

On to TCGGTGTTGAAGCCTTTGGTGG, for which the sensor-assay potency score (higher = more potent) is -1.59.

As to ATTCGGTGCAACTCCACCTTGG, the sensor-assay potency score (higher = more potent) is -0.512.

The sequence TAGACCGTCTGTCCGGCGGGTA yielded a sensor-assay potency score (higher = more potent) of -1.34.

TTGGAAGGTGATGCCACGCGAT gave a sensor-assay potency score (higher = more potent) of -0.67.

TATAAGAGCGCCACAGTGGTCG registered a sensor-assay potency score (higher = more potent) of -0.158.

In turn, TCCACCACAAACACTAGACCGT registered a sensor-assay potency score (higher = more potent) of -0.55.

With AACTCCTTGAACTTGAGGCGGT, the sensor-assay potency score (higher = more potent) was -0.138.
